# An excerpt weighted towards active compounds, which were near 0.92% of everything screened.
# AGP1 TOR yeast: modulators of TOR pathway AGP1-GFP in S. cerevisiae | S. cerevisiae AGP1-GFP multiplex flow cytometry, 3 h; GFP as percent of DMSO wells | GFP response vs DMSO, % at 10 µM | 320,000 tested, 0.02% active | AID 2066;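 active means GFP response relative to DMSO above a set limit, near screen average plus 3 SD, cut at about 150% in these data; inconclusive means fewer than 70 cells counted for the yeast strain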;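 further: median GFP channel fluorescence of the gated AGP1 strain per well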
# LAP4-GFP MLPCN: modulators of TOR pathway LAP4-GFP in S. cerevisiae; AID 2023; GFP response vs DMSO, % at 10 µM; S. cerevisiae LAP4-GFP multiplex, flow cytometry GFP, 3 h; median GFP as percent of DMSO wells; 320,000 tested, 0.34% active;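 active means GFP response vs DMSO above a set limit, about the screen mean plus 3 SD, cut at about 150% in these data; inconclusive means under 70 cell events counted for the yeast strain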
# CIT2-GFP yeast: modulators of TOR pathway CIT2-GFP in S. cerevisiae; S. cerevisiae CIT2-GFP strain, flow cytometry, 3 h; 100 means same as DMSO wells; GFP response vs DMSO, % at 10 µM; 320,000 tested, 0.065% active;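 active means GFP response relative to DMSO above a set limit, near the screen mean plus 3 SD, cut at about 150% in these data; inconclusive means Fewer than 70 cells measured for a yeast strain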;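 further: ratio of well median GFP fluorescence to mean of DMSO wells on the plate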
# MEP2-GFP yeast: modulators of TOR pathway MEP2-GFP in S. cerevisiae; S. cerevisiae MEP2-GFP strain, flow cytometry GFP, 3 h; 100% = DMSO control level; GFP response vs DMSO, % at 10 µM; 330,000 tested, 0.51% active; AID 2016;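 active means GFP response versus DMSO above a set limit, roughly screen mean plus 3 SD, cut at about 180% in these data; inconclusive means fewer than 70 cells counted for a yeast strain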;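 further: median GFP fluorescence of the barcode-gated MEP2-GFP cells per well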
# RPL19A TOR yeast: modulators of TOR pathway RPL19A-GFP in S. cerevisiae. S. cerevisiae RPL19A-GFP strain, flow cytometry, 3 h; hits give low values. percent response vs DMSO, % at 10 µM. 330,000 tested, 0.3% active. AID 2025;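 active means percent response vs DMSO below 50%; inconclusive means fewer than 70 events counted for the yeast strain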;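 further: median channel GFP fluorescence of the barcoded RPL19A-GFP strain; ratio of sample median GFP to plate DMSO average so 100% = DMSO; lower means less RPL19A-GFP as with rapamycin TOR inhibition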
# Active calls of the source: *; ? = inconclusive; · = no result shown; + = active, no number; [ ] = dose if it differs, or a comment.
SMILES,AGP1 TOR yeast,LAP4-GFP MLPCN,CIT2-GFP yeast,MEP2-GFP yeast,RPL19A TOR yeast
CC(C)N(C(=O)CSc1n[nH]c(=O)n1CCc1ccccc1)C(C)C,92,91,97,98,95
CCN(CC)S(=O)(=O)c1ccc(C(=O)NCC2CCCCC2)cc1,?,57,?,194*[may fluoresce violet],30*[may fluoresce violet]
CCCCNc1c(-c2ccc(SC(C)CC)cc2)nc2ccccn12 (stereo unspecified),83,162*,78,91,85
CCOC(=O)c1c(NC(=O)CN2CCCc3ccccc32)sc(C(C)=O)c1C,?,88,?,213*[may fluoresce violet],54
COC(=O)c1c(NC(=O)Cc2cccs2)sc2c1CCCC2,?,91,?,211*[may fluoresce violet],56
O=C(O)c1ccc(N=Nc2c(O)ccc3ncccc23)cc1,37,69,?,+[may fluoresce violet],74
Cc1cc(C)c(CN2CCN(C(=O)Cn3cnc4c(OCc5ccccc5)ncnc43)CC2)c(C)c1,97,90,99,90,95
O=C(Nc1ccccc1Cl)c1cc[n+]([O-])cc1,106,108,105,104,103
Cc1ccn2c(CNCC3COCCO3)c(C(=O)N3CCCCCC3)nc2c1 (stereo unspecified),87,74,98,95,102
CCOC(=O)CN1C(=O)CSc2ccc(S(=O)(=O)N3CCOCC3)cc21,?,50,?,275*[may fluoresce violet],33*[may fluoresce violet]
CC(=O)N1c2ccc(S(=O)(=O)N3CCC(C(=O)N4CCN(c5cccc(C(F)(F)F)c5)CC4)CC3)cc2CC1C (stereo unspecified),100,95,103,102,99
O=c1c2ccc([N+](=O)[O-])cc2ncn1Cc1ccccc1C(F)(F)F,97,95,103,107,107
CC1NC(=O)N(C)C2NC(=O)N(C)C(c3ccccc3)C12 (stereo unspecified),?,91,?,363*[may fluoresce violet],46*[may fluoresce violet]
NC(=O)C1CCN(c2cc(Cl)ccc2[N+](=O)[O-])CC1,·,·,·,?,41*[may fluoresce violet]
COc1ccccc1CNC(=O)c1cnccn1,?,103,?,186*[may fluoresce violet],29*[may fluoresce violet]
CCc1cccc(C)c1NC(=O)CC1Oc2ccc(C)cc2NC1=O (stereo unspecified),99,134,153*,203*,110
CCCCCn1c(=N)c(S(=O)(=O)c2ccc(Cl)cc2)cc2c(=O)n3cccc(C)c3nc21,?,87,?,297*[may fluoresce violet],53
CC1CCN(c2nc(N3CCCCC3)nc(N3CCCCC3)n2)CC1,98,113,91,98,98
Cc1cc(Nc2ccccc2)nc(NCc2ccccc2)n1,98,92,112,107,102
CC1(C)NC(=O)N(CC(=O)N2CCN(c3ccc([N+](=O)[O-])cc3)CC2)C1=O,96,94,98,93,96
O=C(CCS(=O)(=O)c1ccc(F)cc1)N1CCN(c2ccccc2)CC1,102,112,97,100,94
Cc1ccc(C)c(S(=O)(=O)ON2C(=O)c3ccccc3C2=O)c1,68,137,81,85,92
NC(=O)c1nsc(C(=O)N(CC(=O)NCc2ccccc2)c2ccc(F)cc2)c1N,72,87,?,309*[may fluoresce violet],64
Cc1ccc2nc3c(cc(C(=O)NCc4ccco4)c(=N)n3C3CCCC3)c(=O)n2c1,?,?,?,?,26*[may fluoresce violet]
COc1ccc(OC)c(NC(=O)CN2CCc3ccccc3C2)c1,21,95,?,395*[may fluoresce violet],39*[may fluoresce violet]
SMILES,AGP1 TOR yeast,LAP4-GFP MLPCN,CIT2-GFP yeast,MEP2-GFP yeast,RPL19A TOR yeast
Cc1cc(N=Nc2ccccc2C(=O)O)c(C)c(C)c1O,94,123,151*,132,97
CSc1ccc(CN2CCC(Oc3ccc(C(=O)N4CCCC4)cc3)CC2)cc1,95,87,95,90,97
Cc1ccc(-n2ncc3c(=O)n(CC#N)cnc32)cc1C,?,62,?,235*[may fluoresce violet],59
COC(=O)c1c(NC(=O)C2CCCCC2)sc2c1CC(C)(C)NC2(C)C,101,99,100,99,98
O=C(NC1=NCCS1)c1cccc(Br)c1,17,108,?,185*[may fluoresce violet],66
CCc1sc(C(=O)N2CCc3ccccc32)cc1C,98,158*,86,111,94
C/C(=N\NC(=O)c1c(Br)c(C)nn1C)c1cccc(NC(=O)C2CCC2)c1,126,138,162*,156,89
COC(=O)c1cc(C(=O)c2cc(Cl)ccc2O)coc1=N,96,88,97,90,87
N=c1c(C(=O)NCCc2ccccc2)cc2c(=O)n3ccccc3nc2n1CC1CCCO1 (stereo unspecified),?,?,?,?,22*[may fluoresce violet]
O=C(COC(=O)Cc1ccc(S(=O)(=O)N2CCOCC2)s1)Nc1ccccc1Cl,95,93,90,96,100
CN(C(=O)c1cccc(S(=O)(=O)N2CCCC2)c1)C1CCCCC1,110,108,108,108,104
CCCC1(C(=O)OC)NC(c2ccco2)C2C(=O)N(c3ccc(C)cc3)C(=O)C21 (stereo unspecified),?,91,·,333*[may fluoresce violet],37*[may fluoresce violet]
NC(=O)c1nsc(C(=O)N(CC(=O)NCc2ccccc2)c2cccc(F)c2)c1N,105,98,109,96,96
CCOC(=O)C1=C(c2ccccc2)NC(=S)NC1c1cc([N+](=O)[O-])ccc1OC (stereo unspecified),27,92,116,272*,·
Cc1cc(O)c(C(C)C)cc1N=Nc1ccccc1C(=O)O,101,111,103,101,96
CCC(=O)OC1(C)C(=O)C2=COC(c3ccc(OC)cc3)=CC2=C(Br)C1=O (stereo unspecified),45,137,57,89,84
Cc1ccc(C(=O)N/C(=C\c2ccc(Cl)cc2)C(=O)NCCN2CCOCC2)cc1,?,80,?,361*[may fluoresce violet],53
COC(=O)c1c(N)n(-c2ccc(NC(C)=O)cc2)c2nc3ccccc3nc12,?,85,?,365*[may fluoresce violet],42*[may fluoresce violet]
CN(CCNC(=O)c1ccc(CS(=O)(=O)c2ccc(Br)cc2)o1)CCc1ccccc1,106,97,106,107,104
CC1CCCCC12NC(=O)N(CC(=O)N1CCN(S(=O)(=O)Cc3ccccc3)CC1)C2=O (stereo unspecified),95,93,90,99,95
Oc1ccc(Cl)cc1/C=N/c1nccs1,108,101,108,102,101
CC(C)c1ccc(NC(=O)COC(=O)C2CCCCC2)cc1,106,108,106,110,108
O=c1[nH]c(NCc2ccccc2)nc2c1CCC2,98,100,97,99,97
COc1ccc(CCNC(=O)CSc2ccc3nnc(CCNC(=O)c4ccccc4)n3n2)cc1OC,96,91,102,103,103
CCC(C)NCCCOc1cc(Cl)ccc1Cl (stereo unspecified),·,124,?,609*[may fluoresce violet],42*[may fluoresce violet]
O=C1c2ccccc2-c2onc3ccc(Oc4ccccc4)c1c23,90,234*,125,166,83
NS(=O)(=O)c1ccc(NC(=O)CN2C(=O)CCC2=O)cc1,25,86,?,812*[may fluoresce violet],46*[may fluoresce violet]

# Source: PubChem BioAssay
